Test results taken from PubChem BioAssay.
Results filed as inconclusive are left out. Calls of active or inactive are those of the source.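 How the source made its calls, unless noted: active means viability at or below 30% in both replicate assays; inconclusive means viability at or below 30% in just one of the two assays; inactive means the rest.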

Experiments:
[1] = Her2 expression decrease, cell viability multiplex – SKBR3 breast tumor cells, AlphaScreen, ATP viability, primary screen (AID 461;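 active means Her2 level under about 52% in both replicate screens, with viability over 70% of control, limit read from the data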;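 on Her2 level: lower value means less Her2 protein in the cells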;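 on viability: percent of carrier control wells set as 100% viability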); conditions: SKBR3 Her2 protein level, 18-24 h, measured here: SKBR3 viability, ATP luminescence, at 10 µM
[2] = biological target: Receptor tyrosine-protein kinase erbB-2 (Homo sapiens) (UniProt P04626); assay: as above; conditions: 18-24 h, at 10 µM, stronger effect = lower value
[3] = reduced viability of SK-BR-3 breast cancer cells – cell-based, 24 h, human, pilot screen (AID 572;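 active means viability at or below 10% of carrier control in both of two separate runs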;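 further: compound exposure lasted between 18 and 24 h rather than exactly 24 h; 100% = carrier-treated control wells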); conditions: SK-BR-3 viability, CellTiter-Glo luminescence, at 10 µM, stronger effect = lower value
[4] = HUVEC growth inhibition – cell-based, human, primary screen (AID 575); conditions: HUVEC proliferation, CellTiter-Glo luminescence, 72 h; at 10 µM; stronger effect = lower value;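 further: 100% = median of untreated cell wells with 0.1% DMSO on each plate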
[5] = H69AR cell proliferation blockers – human, duplicate replicates, primary screen (AID 580;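 active means viability at or under a set limit in both replicates, limit being median viability minus 3 SD, cut at about 48% in these data, passing the limit was not always enough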;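 further: 100% = mean luminescence of untreated wells and 0% = no signal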); conditions: H69AR lung tumor cells viability, ATP luminescence, 72 h; at 10 µM; stronger effect = lower value
[6] = MRP1 drug-resistance reversers in H69AR cells – cell-based, doxorubicin co-treatment, pilot screen (AID 601;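 active means viability loss from added drug above about 55%, and viability with drug at most 40%, in both replicates, limit read from the data, passing the limit was not always enough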); conditions: CellTiter-Glo, 72 h, at 10 µM; for differential viability (reversal): stronger effect = higher value
[7] = yeast transport mutant growth inhibition pilot in 384-well plates, post-Golgi transport modulator project (AID 636; in the data active means inhibition above about 31%); conditions: absorbance 615 nm, about 18 h, stronger effect = higher value
[8] = growth suppression of yeast trafficking mutant, preliminary HTS, modulators of trafficking downstream of Golgi apparatus project, 1536-format plate, OD 615 nm (AID 637; in the data active means inhibition above about 30%); conditions: yeast transport mutant growth, absorbance 615 nm, 18 h; stronger effect = higher value
[9] = S. cerevisiae growth inhibition in permissive medium (OD615), pilot counter-assay for S. cerevisiae lifespan shortening project, permissive growth control (AID 705;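 active means growth inhibition above 25% in both replicates, a cutoff set 3 SD above the mean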); conditions: OD615, 24 h, at 10 µM, stronger effect = higher value
[10] = S. cerevisiae growth inhibition in restrictive medium, OD615, pilot screen, restrictive growth control, yeast lifespan reduction project (AID 706;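 active means growth inhibition above a set limit, 3 SD over mean compound inhibition, in both replicates, cut at about 43% in these data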;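 further: modified DeaD lifespan yeast strain shifted to restrictive glucose medium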); conditions: OD615, 48 h, at 10 µM, stronger effect = higher value
[11] = doxorubicin toxicity protection in MRP-1 cells – H69AR cells, CellTiter-Glo, duplicate, MRP-1 activator project, pilot screen (AID 807;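 active means viability increase at or above a cutoff of the median across tested compounds plus 3 SD, cut at about 8.5% in these data, passing the limit was not always enough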;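 further: compound pretreatment 18-22 h then 72 h combined with doxorubicin; 0% = doxorubicin alone and 100% = vehicle without doxorubicin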); conditions: H69AR viability with doxorubicin, CellTiter-Glo luminescence; at 10 µM; stronger effect = higher value
[12] = viability of HCT116 without oncogenic beta-catenin – human colon tumor cells, pilot screen (AID 823;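 active means cell viability at or below a set limit in both duplicate runs, the limit being the all-compound median minus 4 SD, cut at about 23% in these data, passing the limit was not always enough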;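 further: 0% = wells killed by 20 µM Hyamine and 100% = untreated DMSO cell wells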); conditions: HCT116 beta-catenin knockout viability, CellTiter-Glo, 60 h; at 10 µM; stronger effect = lower value
[13] = viability of PTEN-null HCT116 cells – cell-based, HCT116 clonal line, CellTiter-Glo, pilot screen (AID 824;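 active means viability at or below 27.92% in each of two runs, the all-compound median minus 4 SD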;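 further: 0% = 20 µM Hyamine control and 100% = vehicle cell control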); conditions: HCT116 PTEN-deleted viability, 60 h, at 10 µM, stronger effect = lower value
[14] = RAM pathway blockade in budding yeast – dse1pr::URA3 reporter, 5-FOA selection, pilot screen (AID 869;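 active means inhibition over a set limit, the all-compound mean plus 3 SD, in both replicate runs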;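 further: 0% = DMSO wells with no growth and 100% = 10 µM 1-NA-PP1 with full growth; RAM network block rescues cells from 5-FOA so hits raise OD615 growth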); conditions: S. cerevisiae dse1pr::URA3 5-FOA growth, OD615, 2 d; at 10 µM; stronger effect = higher value; strain carries analog-sensitive mutant Cbk1 kinase
[15] = RAM signaling pathway blockade in yeast – S. cerevisiae, Pdr1DBD-CYC8 efflux-inhibited sensitized strain, primary screen (AID 1298;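 active means RAM network inhibition above 8.4% in each of two replicates, 3 SD over the compound average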;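 further: 0% = DMSO untreated cells without growth and 100% = 10 µM 1-NA-PP1 full growth; higher means more yeast growth rescued from 5-FOA killing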); conditions: S. cerevisiae cbk1-as DSE1-URA3 strain, 5-FOA growth OD615, 2 d; at 50 µM; stronger effect = higher value
[16] = H69AR cells + 2 uM doxorubicin, measured here: viability with 2 uM doxorubicin, stronger effect = lower value
[17] = H69AR cells, compound alone cytotoxicity

Chain of Receptor tyrosine-protein kinase erbB-2 (Homo sapiens) (P04626 whole entry, looked up): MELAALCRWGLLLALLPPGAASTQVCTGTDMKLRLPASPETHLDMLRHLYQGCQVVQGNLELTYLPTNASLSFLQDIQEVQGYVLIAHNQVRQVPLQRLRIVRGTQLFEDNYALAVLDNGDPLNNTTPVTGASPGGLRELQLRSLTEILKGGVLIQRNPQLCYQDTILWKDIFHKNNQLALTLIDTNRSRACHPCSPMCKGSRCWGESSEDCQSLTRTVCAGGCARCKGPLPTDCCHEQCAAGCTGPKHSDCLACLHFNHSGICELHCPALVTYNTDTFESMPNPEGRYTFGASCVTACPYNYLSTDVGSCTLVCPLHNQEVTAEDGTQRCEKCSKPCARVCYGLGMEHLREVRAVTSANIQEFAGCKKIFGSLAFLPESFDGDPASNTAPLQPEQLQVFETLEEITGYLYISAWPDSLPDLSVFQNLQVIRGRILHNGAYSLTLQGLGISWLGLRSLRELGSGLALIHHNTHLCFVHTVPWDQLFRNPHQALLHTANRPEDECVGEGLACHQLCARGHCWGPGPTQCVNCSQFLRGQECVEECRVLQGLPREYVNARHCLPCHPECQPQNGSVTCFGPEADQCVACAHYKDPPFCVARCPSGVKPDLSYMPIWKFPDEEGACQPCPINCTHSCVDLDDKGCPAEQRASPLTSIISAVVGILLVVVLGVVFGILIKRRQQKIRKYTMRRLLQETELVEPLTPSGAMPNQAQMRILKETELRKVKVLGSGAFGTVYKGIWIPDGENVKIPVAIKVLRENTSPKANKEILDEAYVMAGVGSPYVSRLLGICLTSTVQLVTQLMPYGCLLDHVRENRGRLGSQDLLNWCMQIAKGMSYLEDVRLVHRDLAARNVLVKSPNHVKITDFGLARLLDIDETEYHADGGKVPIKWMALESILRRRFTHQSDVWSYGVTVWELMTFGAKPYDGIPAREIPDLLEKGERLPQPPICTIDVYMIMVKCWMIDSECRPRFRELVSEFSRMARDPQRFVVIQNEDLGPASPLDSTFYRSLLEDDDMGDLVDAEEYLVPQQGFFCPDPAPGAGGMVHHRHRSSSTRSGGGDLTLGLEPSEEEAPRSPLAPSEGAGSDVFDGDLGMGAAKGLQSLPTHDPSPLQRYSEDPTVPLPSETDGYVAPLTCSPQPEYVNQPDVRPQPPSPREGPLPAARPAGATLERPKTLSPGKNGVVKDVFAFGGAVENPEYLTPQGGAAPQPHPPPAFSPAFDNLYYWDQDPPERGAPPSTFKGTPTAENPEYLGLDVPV

SMILES | viability [1] | Her2 level [2] | viability [3] | viability [4] | viability [5] | differential viability (reversal) ([6]; H69AR cells + 2 uM doxorubicin) | viability [6, 16] | viability [6, 17] | inhibition [7] | inhibition [8] | growth inhibition [9] | growth inhibition [10] | viability increase [11] | viability [12] | viability [13] | inhibition [14] | RAM network inhibition [15]
Cc1ccc(CNC(=O)C2CCCN(S(=O)(=O)c3cnc[nH]3)C2)cc1 (stereo not drawn) | 94% | 110% (inactive) | 94% (inactive) | 94.5% (inactive) | 106% (inactive) | 13.9% (inactive) | 92.3% | 106% | -2.13% (inactive) | -3.61% (inactive) | 0.76% (inactive) | 6.6% (inactive) | 0.52% (inactive) | 109% (inactive) | 102% (inactive) | 0.415% (inactive) | 1.04% (inactive)
Cc1nc2ccc(S(=O)(=O)NC(C(=O)Nc3nccs3)C(C)C)cc2s1 (stereo not drawn) | 87% | 93% (inactive) | 87% (inactive) | 91.6% (inactive) | 95.7% (inactive) | 5.42% (inactive) | 90.3% | 95.7% | 0.13% (inactive) | -0.17% (inactive) | -5.25% (inactive) | 2.78% (inactive) | -1.85% (inactive) | 101% (inactive) | 104% (inactive) | 1.99% (inactive) | 1.91% (inactive)
CCOC(=O)c1ccc2[nH]c3c(c2c1)CN(C)CC3 | 94% | 87.5% (inactive) | 94% (inactive) | 86.6% (inactive) | 93.7% (inactive) | 7.91% (inactive) | 85.8% | 93.7% | -4.27% (inactive) | -0.83% (inactive) | -4.7% (inactive) | 10.1% (inactive) | 0.26% (inactive) | 44% (inactive) | 56.9% (inactive) | 0.51% (inactive) | 0.47% (inactive)
Cc1cnc(NC(=O)CSc2nnc(COc3c(C)cccc3C)o2)s1 | 83% | 102% (inactive) | 83% (inactive) | 79.9% (inactive) | 87.1% (inactive) | -6.84% (inactive) | 94% | 87.1% | -5.33% (inactive) | 4.83% (inactive) | -10.4% (inactive) | -2.15% (inactive) | -0.06% (inactive) | 93.9% (inactive) | 86.1% (inactive) | 1.23% (inactive) | 0.63% (inactive)
Cn1c(=O)[nH]c(=O)c2c1nc(N1CCCCC1)n2CCSc1ncccn1 | 101% | 89.5% (inactive) | 101% (inactive) | 102% (inactive) | 88.8% (inactive) | -3.65% (inactive) | 92.5% | 88.8% | -3.2% (inactive) | 0.83% (inactive) | 1.54% (inactive) | -4.51% (inactive) | 1.1% (inactive) | 101% (inactive) | 103% (inactive) | 2.44% (inactive) | -0.42% (inactive)
CSc1cccc(NC(=O)C2CCN(S(=O)(=O)c3ccc(F)cc3)CC2)c1 | 77.5% | 70.5% (inactive) | 77.5% (inactive) | 93.7% (inactive) | 84.4% (inactive) | -0.92% (inactive) | 85.3% | 84.4% | -7.57% (inactive) | -6.23% (inactive) | -1.68% (inactive) | -13.7% (inactive) | -4.63% (inactive) | 64.3% (inactive) | 62% (inactive) | 1.71% (inactive) | 7.8% (inactive)
Cn1cc(Cl)c(C(=O)NC2CCCC2)n1 | 83.5% | 118% (inactive) | 83.5% (inactive) | 108% (inactive) | 105% (inactive) | 14.1% (inactive) | 91.3% | 105% | -5.07% (inactive) | 5.5% (inactive) | -12.3% (inactive) | -8.69% (inactive) | -0.89% (inactive) | 104% (inactive) | 103% (inactive) | 1.5% (inactive) | 2.86% (inactive)
COc1cc(C(=O)N2c3ccccc3CC2C)cc(OC)c1OC (stereo not drawn) | 102% | 81.5% (inactive) | 102% (inactive) | 88.8% (inactive) | 81.8% (inactive) | -9.55% (inactive) | 91.3% | 81.8% | -4.59% (inactive) | -3.33% (inactive) | -3.11% (inactive) | -16.6% (inactive) | -4.64% (inactive) | 87.4% (inactive) | 83.8% (inactive) | 0.67% (inactive) | 6.34% (inactive)
COc1ccccc1NC(=O)C1(C)Cc2ccccc2C(=O)O1 (stereo not drawn) | 106% | 108% (inactive) | 106% (inactive) | 102% (inactive) | 91.7% (inactive) | 2.89% (inactive) | 88.8% | 91.7% | -2.82% (inactive) | 0.67% (inactive) | -6.73% (inactive) | 5.93% (inactive) | -0.93% (inactive) | 107% (inactive) | 99.8% (inactive) | 1.77% (inactive) | 5.4% (inactive)
